The values that follow come from article PMC6602471.

The full ranking holds about 1,300 sequences; the median of “log fluorescence intensity” is about 8.9, and the highest 2% start at about 13. Only a selection was taken, and the highest values are over-represented in it overall.

The target of the experiment is T1, ELK1 (Homo sapiens, UniProt P19419 1-428).
T1 sequence: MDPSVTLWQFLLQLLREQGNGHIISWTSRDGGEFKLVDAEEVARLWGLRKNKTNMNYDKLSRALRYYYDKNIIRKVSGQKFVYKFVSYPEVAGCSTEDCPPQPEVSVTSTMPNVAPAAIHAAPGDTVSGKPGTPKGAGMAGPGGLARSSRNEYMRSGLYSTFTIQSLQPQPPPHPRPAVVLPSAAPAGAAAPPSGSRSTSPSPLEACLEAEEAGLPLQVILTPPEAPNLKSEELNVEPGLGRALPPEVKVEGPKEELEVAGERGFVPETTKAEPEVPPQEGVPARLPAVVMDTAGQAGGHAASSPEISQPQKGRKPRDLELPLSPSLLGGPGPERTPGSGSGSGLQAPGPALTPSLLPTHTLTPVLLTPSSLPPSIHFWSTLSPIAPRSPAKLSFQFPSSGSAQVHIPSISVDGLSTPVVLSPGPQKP
The experiment can be described thus: custom PBM; custom protein-binding microarray; buffer, salt, pH and temperature not stated; high values mean tight binding. Particulars: dsDNA, one strand shown.
For “GATTAATTTCTTCCCTTATTCGCACGTGCCATAACAGTCTTGATTCGCTTGACGCTGCTG”, the binding signal was 9.19 log fluorescence intensity. Under “TACTGACTTTTATATGCGAATGCACATGAATAGACCGTCTTGATTCGCTTGACGCTGCTG” stands 8.97 log fluorescence intensity; under “GCTCCTGCGGTGCATACCCCACCGGATGTGACCCCGGTCTTGATTCGCTTGACGCTGCTG”, 10.3 log fluorescence intensity; under “TACTAACTTATATATGCGAATGCACATGAATAGACCGTCTTGATTCGCTTGACGCTGCTG”, 8.93 log fluorescence intensity.

On to “TCCGGCTACCAGCTCCACCCACTTCATGCCTTGTAGGTCTTGATTCGCTTGACGCTGCTG”, for which the binding signal was 8.92 log fluorescence intensity. As to “GGAAAAAGGCCCAGGGTAACACCGGAAGTGGGCGTAGTCTTGATTCGCTTGACGCTGCTG”, the binding signal was 10.9 log fluorescence intensity. As for “GTGTATAGGATCCCATCCAACACACGTGTTCAAATGGTCTTGATTCGCTTGACGCTGCTG”, the binding signal was 8.97 log fluorescence intensity.

For “GGAAAAAGGCCCAGGGCAACACCGGAAGTGGGCTTAGTCTTGATTCGCTTGACGCTGCTG”, the binding signal was 10.9 log fluorescence intensity. On to “GTGTATAGGATCCCATCCAACACACGTGTTACAATGGTCTTGATTCGCTTGACGCTGCTG”, for which the binding signal was 9.02 log fluorescence intensity.

As for “GGAAAAAGGCCCAGGGTAACACAGGAAGTGGGCTTAGTCTTGATTCGCTTGACGCTGCTG”, the binding signal is 9.55 log fluorescence intensity. Under “TACTGACTTATATATGCGAATGCACATGAATAGAACGTCTTGATTCGCTTGACGCTGCTG” stands 8.92 log fluorescence intensity; under “CGGACGTGTCGTAAACGTCGGATATCCGGTTCTTCTGTCTTGATTCGCTTGACGCTGCTG”, 12.2 log fluorescence intensity; under “GGAATAAGGCCCAGGGTAACACCGGAAGTGGGCTTAGTCTTGATTCGCTTGACGCTGCTG”, 10.9 log fluorescence intensity. As for “GATTAATTTCTGCCATTATTCGCACGTGCCATAACAGTCTTGATTCGCTTGACGCTGCTG”, the binding signal is 8.92 log fluorescence intensity. Regarding “GTGTATAGGATCCCATTCAACACACGTGTTAAAATGGTCTTGATTCGCTTGACGCTGCTG”, the binding signal is 8.9 log fluorescence intensity. Take “GGAAAAAGGCACAGGGTAACACCGGAAGTGGGCTTAGTCTTGATTCGCTTGACGCTGCTG”: the binding signal was 11 log fluorescence intensity. The figure for “TAAAGGGAAGACGGATGTGGTAGTTCCGGGTATTAAGTCTTGATTCGCTTGACGCTGCTG” is 12.6 log fluorescence intensity; for “CGGAAGTCTCGTAAACGTCGGATATCCGGTTCTTCTGTCTTGATTCGCTTGACGCTGCTG” it is 12 log fluorescence intensity.

Regarding “TAAAGGGAAGACGGTTGTGGTAGATCCGGGTATTAAGTCTTGATTCGCTTGACGCTGCTG”, the binding signal was 9.61 log fluorescence intensity. Regarding “CGGAAGTGTCGTCAACGTCGGATATCCGGTTCTTCTGTCTTGATTCGCTTGACGCTGCTG”, the binding signal is 12.6 log fluorescence intensity. For “CAGCATAGGACTTCTTCCCTGAAGCAATTGATACCCGTCTTGATTCGCTTGACGCTGCTG”, the binding signal was 8.91 log fluorescence intensity. Consider “GGAAAAAGGCCCAGGGTAACACCGGAATTGGGCTTAGTCTTGATTCGCTTGACGCTGCTG”, for which the binding signal is 9.46 log fluorescence intensity. Turning to “CGGAAGTGTCGTAAACGTCGGATATCCGGTTCGTCTGTCTTGATTCGCTTGACGCTGCTG”, the binding signal is 12.4 log fluorescence intensity. On to “TGTCGGGTAAGGGAATGTAGATCACGTGAATGACAAGTCTTGATTCGCTTGACGCTGCTG”, for which the binding signal is 8.94 log fluorescence intensity. On to “CGGAAGTGTCGTAAACGTCGGTTATCCGGTTCTTCTGTCTTGATTCGCTTGACGCTGCTG”, for which the binding signal is 10.1 log fluorescence intensity. Under “CAGCATAGGACTCCTTCCCTGAAGCAATTGATAACCGTCTTGATTCGCTTGACGCTGCTG” stands 8.92 log fluorescence intensity; under “CCGAAGTGTCGTAAACGTCGGATATCCGGTTCTTCTGTCTTGATTCGCTTGACGCTGCTG”, 12.6 log fluorescence intensity; under “CTGGGACTTGACCCAACTCTGCCACGTGGGCCGTTTGTCTTGATTCGCTTGACGCTGCTG”, 9.05 log fluorescence intensity. Consider “TGTCGGGTAAGGGAATGTAGATCACGTGAATGAATAGTCTTGATTCGCTTGACGCTGCTG”, for which the binding signal is 8.98 log fluorescence intensity. For the sequence “GTAAAAAGGCCCAGGGTAACACCGGAAGTGGGCTTAGTCTTGATTCGCTTGACGCTGCTG”, the binding signal is 10.9 log fluorescence intensity. In the case of “TCCGGCTACCAGGTCCACCCACTTCAGGCCTTGTAGGTCTTGATTCGCTTGACGCTGCTG”, the binding signal was 8.9 log fluorescence intensity. With “CTGGGACTTGACCCAACTCTGCCACGTGGGGCGTTTGTCTTGATTCGCTTGACGCTGCTG”, the binding signal is 8.94 log fluorescence intensity. With “CGGAAGTGTCGTAAACGTCGGATATCCGGTTCTTCGGTCTTGATTCGCTTGACGCTGCTG”, the binding signal is 12.4 log fluorescence intensity.

For the sequence “CGGAAGTGTCGTAAACGTCGGATATCCGGGTCTTCTGTCTTGATTCGCTTGACGCTGCTG”, the binding signal is 11.9 log fluorescence intensity. As to “CGGAAGTGTCGTAAACGTCGGATATCCGGTTATTCTGTCTTGATTCGCTTGACGCTGCTG”, the binding signal is 12.5 log fluorescence intensity.

Consider “GATTAATTTCTGCCCTTATTCGCACGTGCCATACCAGTCTTGATTCGCTTGACGCTGCTG”, for which the binding signal is 8.97 log fluorescence intensity. Under “GGAAAGAGGCCCAGGGTAACACCGGAAGTGGGCTTAGTCTTGATTCGCTTGACGCTGCTG” stands 10.8 log fluorescence intensity. The figure for “TCCGGCTACAAGCTCCACCCACTTCAGGCCTTGTAGGTCTTGATTCGCTTGACGCTGCTG” is 8.93 log fluorescence intensity. As for “CGGAACTGTCGTAAACGTCGGATATCCGGTTCTTCTGTCTTGATTCGCTTGACGCTGCTG”, the binding signal was 12.5 log fluorescence intensity. In the case of “GTGTATAGGATCCCATCCAACACACGGGTTAAAATGGTCTTGATTCGCTTGACGCTGCTG”, the binding signal was 8.95 log fluorescence intensity. “CGGAAGTGTCGTAAACGTCGGATATCCGGTCCTTCTGTCTTGATTCGCTTGACGCTGCTG”: the binding signal was 12.6 log fluorescence intensity.
